Test results from PMC7862700, “An all-to-all approach to the identification of sequence-specific readers for epigenetic DNA modifications on cytosine”.

Columns and labels:
Test in all cases: DAPPL (digital affinity profiling via proximity ligation, sequencing); 10 mM Tris-HCl pH 7.5, 50 mM NaCl, 1 mM DTT, 4% glycerol, room temperature, 30 min; GST-TFs on glutathione beads, 16-mer random dsDNA library, 0.1% formaldehyde crosslink after washing; high values mean tight binding
[1] = target: T1, FLI1 (Homo sapiens, UniProt Q01543 1-452); settings: protein: recombinant; tags: N-terminal GST; dsDNA, one strand shown
T1 sequence: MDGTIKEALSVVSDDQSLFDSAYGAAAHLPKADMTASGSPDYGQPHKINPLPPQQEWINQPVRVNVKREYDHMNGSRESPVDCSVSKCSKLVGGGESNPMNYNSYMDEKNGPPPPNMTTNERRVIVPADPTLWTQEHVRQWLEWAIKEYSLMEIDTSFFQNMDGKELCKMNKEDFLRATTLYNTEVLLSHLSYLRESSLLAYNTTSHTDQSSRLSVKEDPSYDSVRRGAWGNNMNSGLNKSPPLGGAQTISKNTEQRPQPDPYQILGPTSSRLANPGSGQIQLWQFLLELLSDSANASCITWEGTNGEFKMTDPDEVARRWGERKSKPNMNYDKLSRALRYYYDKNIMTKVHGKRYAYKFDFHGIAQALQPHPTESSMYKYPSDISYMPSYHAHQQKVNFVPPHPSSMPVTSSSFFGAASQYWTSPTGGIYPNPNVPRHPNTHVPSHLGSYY
Summary of the method: (§1)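 The binding signal reported is, for every hexamer, its read frequency for a factor over its read frequency for the tag-only sample. Reads came from pools of yeast-expressed, GST-fused human transcription factors on glutathione beads, barcoded with DNA and mixed with that sample, which were incubated with 200 nmole of a random double-stranded 16-mer DNA library in Tris/NaCl/DTT/glycerol buffer at room temperature for 30 min. After washing, the pools were crosslinked with 0.1% formaldehyde, proximity-ligated with BsaI/T4 ligase for 1 h at 37 °C, PCR-amplified and sequenced on an Illumina NextSeq500.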

[2] = target: T2, ELK1 (Homo sapiens, UniProt P19419 1-428); settings: protein: recombinant; tags: N-terminal GST; dsDNA, one strand shown
T2 sequence: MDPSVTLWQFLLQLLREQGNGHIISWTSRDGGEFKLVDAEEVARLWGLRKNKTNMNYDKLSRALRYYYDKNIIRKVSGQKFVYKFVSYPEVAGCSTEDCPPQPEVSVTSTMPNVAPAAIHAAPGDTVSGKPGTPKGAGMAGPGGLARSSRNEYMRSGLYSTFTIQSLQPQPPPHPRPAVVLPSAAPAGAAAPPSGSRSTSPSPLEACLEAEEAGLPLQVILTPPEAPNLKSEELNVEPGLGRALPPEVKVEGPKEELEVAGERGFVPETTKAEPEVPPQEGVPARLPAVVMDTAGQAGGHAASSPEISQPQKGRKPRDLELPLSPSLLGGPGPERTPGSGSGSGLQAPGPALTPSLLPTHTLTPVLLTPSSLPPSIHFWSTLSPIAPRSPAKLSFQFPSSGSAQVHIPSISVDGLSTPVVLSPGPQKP
Summary of the method: as §1

[3] = target: T3, GABPA (Homo sapiens, UniProt Q06546 1-454); settings: protein: recombinant; tags: N-terminal GST; dsDNA, one strand shown
T3 sequence: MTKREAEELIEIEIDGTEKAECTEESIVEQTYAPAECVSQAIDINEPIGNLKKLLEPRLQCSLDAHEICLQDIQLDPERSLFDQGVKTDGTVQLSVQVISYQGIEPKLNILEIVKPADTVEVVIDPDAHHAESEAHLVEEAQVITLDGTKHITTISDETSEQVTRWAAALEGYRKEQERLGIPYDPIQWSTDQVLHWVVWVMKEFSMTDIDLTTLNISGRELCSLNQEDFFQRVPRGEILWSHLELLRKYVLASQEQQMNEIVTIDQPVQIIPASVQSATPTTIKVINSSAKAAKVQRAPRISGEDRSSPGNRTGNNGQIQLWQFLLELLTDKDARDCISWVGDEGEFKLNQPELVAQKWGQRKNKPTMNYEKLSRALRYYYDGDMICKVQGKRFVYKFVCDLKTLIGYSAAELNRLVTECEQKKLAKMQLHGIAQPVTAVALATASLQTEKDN
Summary of the method: as §1

[4] = target: T4, ERG (Homo sapiens, UniProt P11308 1-479); settings: protein: recombinant; tags: N-terminal GST; dsDNA, one strand shown
T4 sequence: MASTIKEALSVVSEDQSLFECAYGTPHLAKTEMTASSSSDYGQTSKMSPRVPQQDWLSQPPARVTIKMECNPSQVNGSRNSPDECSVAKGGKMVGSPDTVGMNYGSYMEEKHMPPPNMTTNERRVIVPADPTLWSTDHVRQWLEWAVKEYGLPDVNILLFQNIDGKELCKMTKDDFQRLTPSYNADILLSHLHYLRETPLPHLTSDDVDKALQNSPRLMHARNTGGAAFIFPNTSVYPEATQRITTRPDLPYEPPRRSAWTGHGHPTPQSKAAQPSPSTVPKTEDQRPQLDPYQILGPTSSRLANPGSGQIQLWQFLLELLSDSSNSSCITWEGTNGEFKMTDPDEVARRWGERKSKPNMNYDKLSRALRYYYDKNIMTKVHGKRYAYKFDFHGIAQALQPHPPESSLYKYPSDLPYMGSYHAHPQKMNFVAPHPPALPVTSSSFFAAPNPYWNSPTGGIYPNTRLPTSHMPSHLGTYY
Summary of the method: as §1

[5] = target: ELF1 (Homo sapiens, UniProt P32519 1-619); settings: protein: recombinant; tags: N-terminal GST; dsDNA, one strand shown
Summary of the method: as §1

[6] = target: T5, EHF (Homo sapiens, UniProt Q9NZC4 1-300); settings: protein: recombinant; tags: N-terminal GST; dsDNA, one strand shown
T5 sequence: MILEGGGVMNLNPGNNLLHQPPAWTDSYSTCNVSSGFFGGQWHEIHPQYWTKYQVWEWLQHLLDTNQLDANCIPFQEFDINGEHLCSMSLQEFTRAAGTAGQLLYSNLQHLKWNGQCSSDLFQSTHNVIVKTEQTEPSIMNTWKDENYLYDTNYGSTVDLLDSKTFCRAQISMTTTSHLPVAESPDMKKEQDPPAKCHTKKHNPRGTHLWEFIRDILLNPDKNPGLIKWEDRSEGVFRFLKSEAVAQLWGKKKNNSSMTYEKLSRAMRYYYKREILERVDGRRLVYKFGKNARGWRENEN
Summary of the method: as §1

[7] = target: SPI1 (Homo sapiens, UniProt P17947 1-270); settings: protein: recombinant; tags: N-terminal GST; dsDNA, one strand shown
Summary of the method: as §1

[8] = target: SPIB (Homo sapiens, UniProt Q01892 1-262); settings: protein: recombinant; tags: N-terminal GST; dsDNA, one strand shown
Summary of the method: as §1

[9] = target: T6, ELK3 (Homo sapiens, UniProt P41970 1-407); settings: protein: recombinant; tags: N-terminal GST; dsDNA, one strand shown
T6 sequence: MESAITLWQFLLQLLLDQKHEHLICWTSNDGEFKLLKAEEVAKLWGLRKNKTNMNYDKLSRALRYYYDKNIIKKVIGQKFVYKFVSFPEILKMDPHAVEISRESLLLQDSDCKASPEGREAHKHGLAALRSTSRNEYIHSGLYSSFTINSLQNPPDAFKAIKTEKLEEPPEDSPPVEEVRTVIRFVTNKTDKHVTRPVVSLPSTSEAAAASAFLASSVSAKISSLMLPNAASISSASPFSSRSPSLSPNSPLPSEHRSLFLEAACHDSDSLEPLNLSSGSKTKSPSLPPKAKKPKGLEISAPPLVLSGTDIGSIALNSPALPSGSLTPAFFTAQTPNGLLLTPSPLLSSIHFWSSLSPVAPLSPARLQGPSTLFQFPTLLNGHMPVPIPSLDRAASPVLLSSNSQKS
Summary of the method: as §1

[10] = target: T7, FEV (Homo sapiens, UniProt Q99581 1-238); settings: protein: recombinant; tags: N-terminal GST; dsDNA, one strand shown
T7 sequence: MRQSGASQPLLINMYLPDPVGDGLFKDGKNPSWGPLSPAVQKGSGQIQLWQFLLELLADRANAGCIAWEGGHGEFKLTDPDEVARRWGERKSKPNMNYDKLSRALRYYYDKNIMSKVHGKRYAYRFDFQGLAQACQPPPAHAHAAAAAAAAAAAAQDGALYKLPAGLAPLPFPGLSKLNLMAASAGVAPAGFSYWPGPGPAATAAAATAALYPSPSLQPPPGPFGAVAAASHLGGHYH
Summary of the method: as §1

[11] = target: ETV5 (Homo sapiens, UniProt P41161 1-510); settings: protein: recombinant; tags: N-terminal GST; dsDNA, one strand shown
Summary of the method: as §1

[12] = target: HSF1 (Homo sapiens, UniProt Q00613 1-529); settings: protein: recombinant; tags: N-terminal GST; chain copies: 3; dsDNA, one strand shown
Summary of the method: as §1

[13] = target: T8, SPIC (Homo sapiens, UniProt Q8N5J4 1-248); settings: protein: recombinant; tags: N-terminal GST; dsDNA, one strand shown
T8 sequence: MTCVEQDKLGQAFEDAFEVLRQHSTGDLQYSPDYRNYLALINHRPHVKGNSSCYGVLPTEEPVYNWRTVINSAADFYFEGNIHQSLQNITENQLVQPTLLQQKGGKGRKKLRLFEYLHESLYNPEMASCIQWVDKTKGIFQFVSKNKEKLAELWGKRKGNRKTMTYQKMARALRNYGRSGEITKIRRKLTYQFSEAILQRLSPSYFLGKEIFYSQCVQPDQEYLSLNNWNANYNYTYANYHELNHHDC
Summary of the method: as §1

[14] = target: ELF4 (Homo sapiens, UniProt Q99607 1-663); settings: protein: recombinant; tags: N-terminal GST; dsDNA, one strand shown
Summary of the method: as §1

[15] = target: T9, ELK4 (Homo sapiens, UniProt P28324-2 1-405); settings: protein: recombinant; tags: N-terminal GST; dsDNA, one strand shown
T9 sequence: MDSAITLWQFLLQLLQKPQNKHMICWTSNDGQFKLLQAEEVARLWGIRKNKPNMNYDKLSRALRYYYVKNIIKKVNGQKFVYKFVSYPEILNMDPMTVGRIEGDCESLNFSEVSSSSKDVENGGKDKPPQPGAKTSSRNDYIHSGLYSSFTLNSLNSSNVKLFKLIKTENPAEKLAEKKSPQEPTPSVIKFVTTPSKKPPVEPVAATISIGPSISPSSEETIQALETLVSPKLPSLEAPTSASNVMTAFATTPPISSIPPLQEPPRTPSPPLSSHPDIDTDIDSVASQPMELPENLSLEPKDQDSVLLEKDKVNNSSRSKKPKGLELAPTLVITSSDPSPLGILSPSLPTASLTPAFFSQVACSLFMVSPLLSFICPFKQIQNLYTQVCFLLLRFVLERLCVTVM
Summary of the method: as §1

[16] = target: T10, ETV2 (Homo sapiens, UniProt O00321 1-342); settings: protein: recombinant; tags: N-terminal GST; dsDNA, one strand shown
T10 sequence: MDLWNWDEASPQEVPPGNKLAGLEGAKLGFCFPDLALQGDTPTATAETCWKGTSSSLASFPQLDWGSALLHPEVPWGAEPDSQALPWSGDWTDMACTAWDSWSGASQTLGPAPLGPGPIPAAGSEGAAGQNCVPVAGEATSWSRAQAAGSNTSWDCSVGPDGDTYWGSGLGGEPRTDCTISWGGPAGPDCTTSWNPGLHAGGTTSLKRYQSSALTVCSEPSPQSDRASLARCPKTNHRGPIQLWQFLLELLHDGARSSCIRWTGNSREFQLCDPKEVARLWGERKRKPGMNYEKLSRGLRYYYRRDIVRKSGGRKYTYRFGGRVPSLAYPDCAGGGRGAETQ
Summary of the method: as §1

[17] = target: T11, ELF3 (Homo sapiens, UniProt P78545 1-371); settings: protein: recombinant; tags: N-terminal GST; dsDNA, one strand shown
T11 sequence: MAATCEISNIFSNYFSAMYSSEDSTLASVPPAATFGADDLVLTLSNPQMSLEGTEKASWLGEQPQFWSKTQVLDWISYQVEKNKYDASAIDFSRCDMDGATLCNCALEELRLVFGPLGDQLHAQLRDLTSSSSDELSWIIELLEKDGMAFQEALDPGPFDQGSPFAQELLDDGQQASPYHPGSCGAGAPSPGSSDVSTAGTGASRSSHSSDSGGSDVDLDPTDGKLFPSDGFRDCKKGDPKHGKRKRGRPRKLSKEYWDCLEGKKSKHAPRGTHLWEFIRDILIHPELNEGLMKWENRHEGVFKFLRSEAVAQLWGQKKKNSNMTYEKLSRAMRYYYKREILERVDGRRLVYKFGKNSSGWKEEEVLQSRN
Summary of the method: as §1

[18] = target: ETV1 (Homo sapiens, UniProt P50549 1-477); settings: protein: recombinant; tags: N-terminal GST; dsDNA, one strand shown
Summary of the method: as §1

Sequence of ELF4 (Q99607 whole entry): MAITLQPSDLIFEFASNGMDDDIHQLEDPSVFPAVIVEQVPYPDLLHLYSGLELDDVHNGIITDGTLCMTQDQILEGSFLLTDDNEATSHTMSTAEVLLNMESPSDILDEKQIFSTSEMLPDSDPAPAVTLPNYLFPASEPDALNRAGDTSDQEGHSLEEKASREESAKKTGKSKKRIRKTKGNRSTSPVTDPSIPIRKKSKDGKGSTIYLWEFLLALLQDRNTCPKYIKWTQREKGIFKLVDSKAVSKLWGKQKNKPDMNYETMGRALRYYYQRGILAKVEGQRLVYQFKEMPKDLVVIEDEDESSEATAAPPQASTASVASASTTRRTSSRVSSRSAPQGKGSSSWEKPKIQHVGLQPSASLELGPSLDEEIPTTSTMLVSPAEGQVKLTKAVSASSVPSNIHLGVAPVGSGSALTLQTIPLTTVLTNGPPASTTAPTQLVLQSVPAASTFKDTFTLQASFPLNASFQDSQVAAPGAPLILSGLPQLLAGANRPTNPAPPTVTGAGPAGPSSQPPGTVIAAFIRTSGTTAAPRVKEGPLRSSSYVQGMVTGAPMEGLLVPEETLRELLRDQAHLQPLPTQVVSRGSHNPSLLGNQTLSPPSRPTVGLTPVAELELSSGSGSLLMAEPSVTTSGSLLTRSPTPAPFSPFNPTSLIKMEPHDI
Sequence of ETV5 (P41161 whole entry): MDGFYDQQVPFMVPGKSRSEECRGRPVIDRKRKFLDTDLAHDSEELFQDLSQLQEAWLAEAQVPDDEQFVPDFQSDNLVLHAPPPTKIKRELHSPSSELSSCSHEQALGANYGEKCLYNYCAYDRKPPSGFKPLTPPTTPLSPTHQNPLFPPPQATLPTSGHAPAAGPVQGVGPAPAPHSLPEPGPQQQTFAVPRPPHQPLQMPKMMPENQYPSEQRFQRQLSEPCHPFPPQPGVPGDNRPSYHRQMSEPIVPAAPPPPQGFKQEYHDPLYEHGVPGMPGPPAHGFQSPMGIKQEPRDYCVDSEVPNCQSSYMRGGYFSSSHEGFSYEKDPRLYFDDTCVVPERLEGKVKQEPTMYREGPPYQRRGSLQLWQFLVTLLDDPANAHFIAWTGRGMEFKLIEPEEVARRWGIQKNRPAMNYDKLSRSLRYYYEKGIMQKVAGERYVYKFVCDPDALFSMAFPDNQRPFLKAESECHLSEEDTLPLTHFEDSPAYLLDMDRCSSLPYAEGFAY
Sequence of HSF1 (Q00613 whole entry): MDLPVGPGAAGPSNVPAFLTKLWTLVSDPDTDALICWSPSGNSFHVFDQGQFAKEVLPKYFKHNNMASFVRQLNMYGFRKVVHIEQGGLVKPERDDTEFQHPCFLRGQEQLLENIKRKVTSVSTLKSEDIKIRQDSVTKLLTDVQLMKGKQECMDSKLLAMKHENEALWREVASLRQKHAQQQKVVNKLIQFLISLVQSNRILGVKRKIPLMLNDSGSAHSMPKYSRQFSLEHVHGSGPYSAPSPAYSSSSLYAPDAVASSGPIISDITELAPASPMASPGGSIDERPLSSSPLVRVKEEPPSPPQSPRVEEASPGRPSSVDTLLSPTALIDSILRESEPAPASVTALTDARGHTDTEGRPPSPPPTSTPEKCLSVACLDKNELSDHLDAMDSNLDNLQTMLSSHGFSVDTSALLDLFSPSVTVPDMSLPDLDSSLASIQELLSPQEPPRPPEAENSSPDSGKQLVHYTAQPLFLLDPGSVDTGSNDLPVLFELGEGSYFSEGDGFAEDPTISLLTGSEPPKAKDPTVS
Sequence of SPIB (Q01892 whole entry): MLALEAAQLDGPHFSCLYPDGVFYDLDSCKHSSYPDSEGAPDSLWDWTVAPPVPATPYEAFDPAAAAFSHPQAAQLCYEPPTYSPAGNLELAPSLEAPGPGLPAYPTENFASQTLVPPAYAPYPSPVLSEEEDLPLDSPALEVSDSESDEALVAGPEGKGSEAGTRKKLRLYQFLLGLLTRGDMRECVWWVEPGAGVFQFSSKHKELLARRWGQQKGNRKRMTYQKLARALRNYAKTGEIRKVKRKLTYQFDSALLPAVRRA
Sequence of ELF1 (P32519 whole entry): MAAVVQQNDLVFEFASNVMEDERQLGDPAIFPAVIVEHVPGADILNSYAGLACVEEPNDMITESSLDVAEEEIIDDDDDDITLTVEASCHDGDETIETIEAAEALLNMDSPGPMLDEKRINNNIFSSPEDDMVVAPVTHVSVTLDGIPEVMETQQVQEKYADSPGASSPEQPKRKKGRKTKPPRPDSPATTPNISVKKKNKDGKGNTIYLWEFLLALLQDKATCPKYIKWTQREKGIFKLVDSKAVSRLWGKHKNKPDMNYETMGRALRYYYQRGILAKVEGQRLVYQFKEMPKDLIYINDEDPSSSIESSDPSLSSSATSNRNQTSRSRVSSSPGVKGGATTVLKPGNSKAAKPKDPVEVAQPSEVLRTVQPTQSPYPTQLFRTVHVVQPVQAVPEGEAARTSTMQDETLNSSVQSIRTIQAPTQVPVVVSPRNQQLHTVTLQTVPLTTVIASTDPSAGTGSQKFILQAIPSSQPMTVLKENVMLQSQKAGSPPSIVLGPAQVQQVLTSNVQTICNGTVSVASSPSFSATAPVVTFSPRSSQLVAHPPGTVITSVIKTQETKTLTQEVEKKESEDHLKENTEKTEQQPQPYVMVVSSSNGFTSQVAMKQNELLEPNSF
Sequence of ETV1 (P50549 whole entry): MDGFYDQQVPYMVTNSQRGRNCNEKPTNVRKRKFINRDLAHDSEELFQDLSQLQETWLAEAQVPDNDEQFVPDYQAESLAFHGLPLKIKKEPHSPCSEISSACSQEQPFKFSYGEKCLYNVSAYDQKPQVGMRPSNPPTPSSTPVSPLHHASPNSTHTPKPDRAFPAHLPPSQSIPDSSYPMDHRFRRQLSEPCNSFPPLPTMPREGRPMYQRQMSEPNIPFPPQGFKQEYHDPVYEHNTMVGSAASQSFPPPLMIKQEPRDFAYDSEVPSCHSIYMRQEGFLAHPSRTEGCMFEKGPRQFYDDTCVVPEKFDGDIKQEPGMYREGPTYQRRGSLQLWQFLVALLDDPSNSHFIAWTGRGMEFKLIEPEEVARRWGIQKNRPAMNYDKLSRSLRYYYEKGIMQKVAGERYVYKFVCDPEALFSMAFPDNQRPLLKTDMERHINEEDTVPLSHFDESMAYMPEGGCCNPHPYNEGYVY

For GGAACT, the binding signal [1] was 1.83 fold enrichment (6-mer frequency, TF over GST control), the binding signal [2] was 1.8 fold enrichment (6-mer frequency, TF over GST control) and the binding signal [3] was 1.61 fold enrichment (6-mer frequency, TF over GST control). The binding signal [4] was 1.89 fold enrichment (6-mer frequency, TF over GST control), the binding signal [5] was 1.72 fold enrichment (6-mer frequency, TF over GST control) and the binding signal [6] was 1.8 fold enrichment (6-mer frequency, TF over GST control). The binding signal [7] was 2.42 fold enrichment (6-mer frequency, TF over GST control), the binding signal [8] was 2.03 fold enrichment (6-mer frequency, TF over GST control) and the binding signal [9] was 1.7 fold enrichment (6-mer frequency, TF over GST control). For the same sequence, the binding signal [10] was 1.72 fold enrichment (6-mer frequency, TF over GST control), the binding signal [11] was 1.96 fold enrichment (6-mer frequency, TF over GST control) and the binding signal [12] was 1.31 fold enrichment (6-mer frequency, TF over GST control). For the same sequence, the binding signal [13] was 2.08 fold enrichment (6-mer frequency, TF over GST control), the binding signal [14] was 1.55 fold enrichment (6-mer frequency, TF over GST control) and the binding signal [15] was 1.49 fold enrichment (6-mer frequency, TF over GST control). For the same sequence, the binding signal [16] was 1.89 fold enrichment (6-mer frequency, TF over GST control), the binding signal [17] was 1.87 fold enrichment (6-mer frequency, TF over GST control) and the binding signal [18] was 2.03 fold enrichment (6-mer frequency, TF over GST control).
